Source: PubChem BioAssay (NCATS)
Results filed as inconclusive are left out. Calls of active or inactive are those of the source. The call rests on the fitted dose curve; in most records, active means well fitted curve in the direction sought with a large enough effect; inconclusive means small, poorly fitted or top-dose-only effect, or another doubt; inactive means no such curve, though single readings can be large; an effect the other way counts as inactive or inconclusive.

Assays:
[1] = qHTS of pediatric cancer cell lines to identify multiple opportunities for drug repurposing: Confirmatory screen for NB1643 cells (AID 1347109); further: nearly all actives have a fitted effect of over 45% in size; further: potency means the concentration at half of the fitted maximal effect
Method in brief: (§1)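 Viability after 48 h compound treatment at 37C, 500-1,000 cells/well, read as ATP luminescence with CellTiter-Glo. Primary screens used 11-point (MIPE, 0.78 nM-46 µM) or 8-point (NPC, 0.59 nM-46 µM) final concentrations; follow-up screens used 11-point dilutions.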

[2] = qHTS of pediatric cancer cell lines to identify multiple opportunities for drug repurposing: Confirmatory screen for A673 cells (AID 1347110); further: nearly all actives have a fitted effect of over 65% in size; further: potency means the concentration at half of the fitted maximal effect
Method in brief: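 Viability was read as ATP luminescence (CellTiter-Glo) after 48 h of compound exposure at 37 C in A673 cells seeded at 500-1,000/well. Titrations reached 46 uM final, with 11 points in the confirmatory screen. Concentration-response curves were fitted directly.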

[3] = qHTS of pediatric cancer cell lines to identify multiple opportunities for drug repurposing: Confirmatory screen for SK-N-MC cells (AID 1347111);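 further: cells exposed to compound for 48 h before the readout; nearly all actives have a fitted effect of over 70% in size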; further: potency means the concentration at half of the fitted maximal effect
Method in brief: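 SK-N-MC cells at 500-1,000 cells/well in growth media were pre-incubated 5 h, then exposed to compounds at 11-point dilutions for 48 h at 37 degrees C, 5% CO2. Viability was read as CellTiter-Glo luminescence.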

[4] = qHTS of pediatric cancer cell lines to identify multiple opportunities for drug repurposing: Confirmatory screen for BT-12 cells (AID 1347112); further: nearly all actives have a fitted effect of over 55% in size; further: potency means the concentration at half of the fitted maximal effect
Method in brief: as §1

[5] = qHTS of pediatric cancer cell lines to identify multiple opportunities for drug repurposing: Confirmatory screen for LAN-5 cells (AID 1347113); further: nearly all actives have a fitted effect of over 65% in size; further: potency means the concentration at half of the fitted maximal effect
Method in brief: as §1

[6] = qHTS of pediatric cancer cell lines to identify multiple opportunities for drug repurposing: Confirmatory screen for DAOY cells (AID 1347114); further: nearly all actives have a fitted effect of over 65% in size; further: potency means the concentration at half of the fitted maximal effect
Method in brief: (§2)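 Viability measured as metabolically active cells via CellTiter-Glo luminescence following 48 hours of compound exposure, 11-point dilutions in confirmatory testing. 500-1,000 cells/well plated 5 hours before dosing; controls were DMSO and 2.3 µM bortezomib.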

[7] = qHTS of pediatric cancer cell lines to identify multiple opportunities for drug repurposing: Confirmatory screen for NB-EBc1 cells (AID 1347115); further: nearly all actives have a fitted effect of over 45% in size; further: potency means the concentration at half of the fitted maximal effect
Method in brief: as §1

[8] = qHTS of pediatric cancer cell lines to identify multiple opportunities for drug repurposing: Confirmatory screen for control Hh wild type fibroblast cells (AID 1347121); further: nearly all actives have a fitted effect of over 70% in size
Method in brief: as §1

[9] = qHTS of pediatric cancer cell lines to identify multiple opportunities for drug repurposing: Confirmatory screen for U-2 OS cells (AID 1347122); further: nearly all actives have a fitted effect of over 65% in size; further: potency means the concentration at half of the fitted maximal effect
Method in brief: as §1

[10] = qHTS of pediatric cancer cell lines to identify multiple opportunities for drug repurposing: Confirmatory screen for Rh18 cells (AID 1347125); further: nearly all actives have a fitted effect of over 55% in size; further: potency means the concentration at half of the fitted maximal effect
Method in brief: as §1

[11] = qHTS of pediatric cancer cell lines to identify multiple opportunities for drug repurposing: Confirmatory screen for OHS-50 cells (AID 1347128);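 further: compound exposure lasted 48 h at 37 degrees C; nearly all actives have a fitted effect of over 55% in size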; further: potency means the concentration at half of the fitted maximal effect
Method in brief: as §1

[12] = qHTS of pediatric cancer cell lines to identify multiple opportunities for drug repurposing: Confirmatory screen for SK-N-SH cells (AID 1347129); further: nearly all actives have a fitted effect of over 60% in size; further: potency means the concentration at half of the fitted maximal effect
Method in brief: as §1

[13] = qHTS of pediatric cancer cell lines to identify multiple opportunities for drug repurposing: Confirmatory screen for BT-37 cells (AID 1347117); further: nearly all actives have a fitted effect of over 55% in size; further: potency means the concentration at half of the fitted maximal effect
Method in brief: as §1

[14] = qHTS of pediatric cancer cell lines to identify multiple opportunities for drug repurposing: Confirmatory screen for MG 63 (6-TG R) cells (AID 1347119); further: nearly all actives have a fitted effect of over 55% in size; further: potency means the concentration at half of the fitted maximal effect
Method in brief: as §1

[15] = qHTS of pediatric cancer cell lines to identify multiple opportunities for drug repurposing: Confirmatory screen for Saos-2 cells (AID 1347127); further: nearly all actives have a fitted effect of over 60% in size; further: potency means the concentration at half of the fitted maximal effect
Method in brief: as §1

[16] = qHTS of pediatric cancer cell lines to identify multiple opportunities for drug repurposing: Confirmatory screen for Rh41 cells (AID 1347123); further: nearly all actives have a fitted effect of over 60% in size; further: potency means the concentration at half of the fitted maximal effect
Method in brief: as §1

[17] = qHTS of pediatric cancer cell lines to identify multiple opportunities for drug repurposing: Confirmatory screen for Rh30 cells (AID 1347126); further: nearly all actives have a fitted effect of over 55% in size; further: potency means the concentration at half of the fitted maximal effect
Method in brief: as §1

[18] = qHTS of pediatric cancer cell lines to identify multiple opportunities for drug repurposing: Confirmatory screen for TC32 cells (AID 1347118)
Method in brief: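 Measured quantity: luminescence from CellTiter-Glo, reflecting metabolically active TC32 cells following 48 h of compound. Curves came straight from multi-point titrations, with 8 or 11 points in primary and 11 in confirmatory screening.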

[19] = qHTS of pediatric cancer cell lines to identify multiple opportunities for drug repurposing: Confirmatory screen for RD cells (AID 1347124); further: potency means the concentration at half of the fitted maximal effect
Method in brief: as §1

[20] = qHTS of pediatric cancer cell lines to identify multiple opportunities for drug repurposing: Confirmatory screen for SJ-GBM2 cells (AID 1347116); further: potency means the concentration at half of the fitted maximal effect; nearly all actives have a fitted effect of over 60% in size
Method in brief: as §2

Row | SMILES | Potency [1] | Potency [2] | Potency [3] | Potency [4] | Potency [5] | Potency [6] | Potency [7] | Potency [8] | Potency [9] | Potency [10] | Potency [11] | Potency [12] | Potency [13] | Potency [14] | Potency [15] | Potency [16] | Potency [17] | Potency [18] | Potency [19] | Potency [20]
1 | CCC(=O)N1CCN(c2ccc(-n3c(=O)ccc4cnc5ccc(-c6cnc7ccccc7c6)cc5c43)cc2C(F)(F)F)CC1 | inactive | inactive | 9270 nM (active) | inactive | inactive | inactive | inactive | inactive | inactive | inactive | inactive | inactive |  |  |  |  |  |  |  | 
2 | Cc1cnc(-c2cc(N3CCN(C(=O)CCS(C)(=O)=O)CC3)ncc2Cl)c(C)c1 | inactive | inactive | inactive | inactive | inactive | inactive | inactive | inactive | inactive | inactive | inactive | inactive | 29300 nM (active) | inactive | inactive |  |  |  |  | 
3 | C[C@@]1(c2cc(-c3cncnc3)c(F)cc2F)CCSC(N)=N1 | 20800 nM (active) | inactive | 7370 nM (active) |  |  | inactive |  | inactive |  | inactive |  |  | 11700 nM (active) | 9270 nM (active) |  | 7370 nM (active) | inactive |  |  | 
4 | CC[C@]1(O)C[C@H]2CN(CCC3=c4ccccc4=N[C]3[C@@](C(=O)OC)(c3cc4c(cc3OC)N(C)[C@H]3[C@@](O)(C(N)=O)[C@H](O)[C@]5(CC)C=CCN6CC[C@]43[C@@H]65)C2)C1 | 104 nM (active) | 58.5 nM (active) | 117 nM (active) | 147 nM (active) | 147 nM (active) | 261 nM (active) |  | inactive | 928 nM (active) | inactive |  | 1180 nM (active) | 73.7 nM (active) | 261 nM (active) | 46.5 nM (active) |  |  | 104 nM (active) | 369 nM (active) | 
5 | CSc1cccc(Nc2ncc3cc(-c4c(Cl)cccc4Cl)c(=O)n(C)c3n2)c1 | 2930 nM (active) | 2080 nM (active) | 2610 nM (active) |  |  | 1170 nM (active) | 2080 nM (active) |  | 3290 nM (active) | 3290 nM (active) | 4650 nM (active) | 2640 nM (active) | 4140 nM (active) | 1850 nM (active) | 2330 nM (active) | 465 nM (active) | 6570 nM (active) |  |  | 
6 | C=C1[C@H](n2cnc3c(=O)[nH]c(N)nc32)C[C@H](O)[C@H]1CO | inactive | inactive | 7370 nM (active) | inactive | inactive | inactive | inactive | inactive | inactive | inactive | inactive | inactive | inactive | inactive | inactive | inactive |  |  |  | 
7 | CC1=C(CC(=O)O)c2cc(F)ccc2C1=Cc1ccc(S(C)=O)cc1 (stereo unspecified) | inactive | inactive | inactive | inactive | inactive | inactive | inactive | inactive | inactive | inactive | inactive | inactive | inactive | inactive | inactive | inactive |  |  | inactive | 
8 | C[C@@H]1O[C@@H](O[C@H]2CC[C@@]3(C)[C@H](CC[C@@H]4[C@H]3C[C@@H](O)[C@]3(C)[C@@H](C5=CC(=O)OC5)CC[C@]43O)C2)C[C@H](O)[C@@H]1O[C@H]1C[C@H](O)[C@H](O[C@H]2C[C@H](O)[C@@H](O)[C@@H](C)O2)[C@H](C)O1 (stereo in doubt) | 339 nM (active) | 427 nM (active) | 269 nM (active) | 170 nM (active) | 302 nM (active) |  |  |  |  |  | inactive | 215 nM (active) | 95.5 nM (active) | 75.9 nM (active) | 1910 nM (active) | 107 nM (active) |  |  |  | 302 nM (active)
9 | C=CC(=O)Nc1cccc(Sc2nc(Nc3ccc(N4CCN(C)CC4)cc3)ncc2Cl)c1 | 8270 nM (active) | 4140 nM (active) | 1040 nM (active) | 23300 nM (active) | 9270 nM (active) | 23300 nM (active) | 18500 nM (active) |  | 16500 nM (active) | 16500 nM (active) | 14700 nM (active) | 9350 nM (active) | 13100 nM (active) | 18500 nM (active) | 16500 nM (active) | 10400 nM (active) |  |  | 5850 nM (active) | 14700 nM (active)
10 | CC1(C)CC(=O)c2c(C(F)(F)F)nn(-c3ccc(C(N)=O)c(NC4CCC(O)CC4)c3)c2C1 (stereo unspecified) | 165 nM (active) | 147 nM (active) | 165 nM (active) | inactive | 185 nM (active) | inactive | 261 nM (active) |  | 185 nM (active) | 261 nM (active) |  | 264 nM (active) | 104 nM (active) |  |  | 369 nM (active) |  |  |  | 
11 | Nc1ccc(-c2ccc3ncc4ccc(=O)n(-c5cccc(C(F)(F)F)c5)c4c3c2)cn1 | 369 nM (active) | 185 nM (active) | 131 nM (active) |  | 165 nM (active) | 3690 nM (active) | 293 nM (active) |  | 185 nM (active) | 928 nM (active) | 261 nM (active) | 296 nM (active) | 117 nM (active) | 20.8 nM (active) | 329 nM (active) | 36.9 nM (active) |  | 73.7 nM (active) |  | 233 nM (active)
